From publication PMC5540273 (PLoS ONE, 2017)

Experiments:
Details in all cases: concentration: 1 μM, replicates: in singlicate; n = 1
LOK = system: T1, LOK
T1 construct: gene STK10

LRRK2 = system: LRRK2
LTK = system: LTK
LYN = system: LYN
LZK = system: T2, LZK
T2 construct: gene MAP3K13

MAK = system: MAK
MAP3K15 = system: MAP3K15
MAP3K1 = system: MAP3K1
MAP3K2 = system: MAP3K2
MAP3K3 = system: MAP3K3
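Also: KINOMEscan kinase panel screen.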

Row | Structure (SMILES) | %Inh (LOK) [%] | %Inh (LRRK2) [%] | %Inh (LTK) [%] | %Inh (LYN) [%] | %Inh (LZK) [%] | %Inh (MAK) [%] | %Inh (MAP3K15) [%] | %Inh (MAP3K1) [%] | %Inh (MAP3K2) [%] | %Inh (MAP3K3) [%]
1 | COc1cccc(-n2cnc3c(N)ncnc32)c1 [SKF-97416] | 4 | 63 | 0 | 8 | 33 | 10 | 22 | 29 | 35 | 22
2 | O=C(Nc1n[nH]c2nc(-c3ccccc3)c(Br)cc12)C1CC1 [SB-708998] | 0 | 29 | 4 | 3 | 0 | 12 | 3 | 0 | 7 | 4
3 | COc1cc2nccc(Nc3ccc(OCc4ccc(NC(C)=O)cc4)cc3)c2cc1OC.Cl [GW440135] | 0 | 0 | 0 | 23 | 24 | 0 | 0 | 0 | 18 | 0
4 | Cc1cc(Nc2nc(-c3cccc(C)n3)nc3ccccc23)ccn1 [GW872411] | 0 | 0 | 0 | 0 | 0 | 0 | 0 | 0 | 0 | 0
5 | CCn1c(-c2ccoc2)nc2cnccc21 [SB-733887] | 0 | 0 | 1 | 4 | 0 | 18 | 0 | 14 | 3 | 0
6 | COc1ccc(-c2cc3c(C)nc(N)nc3n([C@H]3CC[C@H](OCCO)CC3)c2=O)cn1 | 9 | 0 | 9 | 0 | 0 | 0 | 0 | 0 | 0 | 0
7 | COc1ccc(-c2cc3c(C)nc(N)nc3n([C@H]3CC[C@H](O)CC3)c2=O)cn1 | 0 | 0 | 0 | 0 | 0 | 0 | 0 | 0 | 0 | 0
8 | CN1C(=O)C(Nc2ccccc2)=C(c2ccccc2)C1=O [SB-300079] | 0 | 0 | 0 | 0 | 0 | 0 | 0 | 0 | 21 | 0
9 | CN1C(=O)C(Nc2cc(Cl)c(O)c(Cl)c2)=C(c2ccc(Cl)cc2)C1=O [SB-404321] | 0 | 0 | 0 | 24 | 6 | 0 | 0 | 0 | 0 | 0
10 | CN(C)c1cc(-c2ccc3c(N)n[nH]c3c2)nc(N)n1 [GSK2219329] | 0 | 0 | 4 | 0 | 10 | 16 | 0 | 0 | 0 | 0
11 | CCC(=O)c1c(-c2ccccc2)c2cc(Cl)ccc2c(=O)n1Cc1cc(S(C)(=O)=O)n(CCC(C)(C)O)n1 | 16 | 6 | 6 | 18 | 13 | 2 | 43 | 3 | 21 | 37
12 | COC(=O)c1c(-c2ccccc2)c2cc(Br)ccc2c(=O)n1Cc1ccc(S(C)(=O)=O)cc1 | 6 | 11 | 9 | 14 | 33 | 34 | 26 | 27 | 0 | 32
13 | Nc1n[nH]c2nnc(-c3ccccc3)c(-c3ccccc3)c12 [GW554060] | 0 | 41 | 0 | 100 | 3 | 26 | 0 | 25 | 3 | 0
14 | FC(F)(F)c1ccc(-c2ncn(CCCN3CCOCC3)c2-c2ccncc2)cc1 [SB-217780] | 10 | 0 | 23 | 3 | 0 | 29 | 7 | 12 | 8 | 0
15 | Cc1cccc(-c2nc(Nc3ccc4c(cnn4C)c3)c3ccccc3n2)n1 [GW876731] | 10 | 0 | 0 | 5 | 0 | 29 | 0 | 0 | 12 | 10
16 | Cc1c(Cn2c(C)nn3c(=O)cc(N4CCO[C@H](C)C4)nc23)cccc1C(F)(F)F [GSK2373690] | 0 | 31 | 0 | 0 | 0 | 0 | 26 | 7 | 2 | 0
17 | Cc1nnc(-c2ccc(C)c(-c3ccc(C(=O)O)cc3)c2)o1 [GW608005] | 100 | 46 | 0 | 0 | 0 | 19 | 14 | 0 | 0 | 0

Row | Structure (SMILES) | %Inh (LOK) [%] | %Inh (LRRK2) [%] | %Inh (LTK) [%] | %Inh (LYN) [%] | %Inh (LZK) [%] | %Inh (MAK) [%] | %Inh (MAP3K15) [%] | %Inh (MAP3K1) [%] | %Inh (MAP3K2) [%] | %Inh (MAP3K3) [%]
18 | Cl.NS(=O)(=O)c1cccc(Nc2cc(-c3ccc(F)cc3)n[nH]2)c1 [GW824645] | 0 | 0 | 0 | 0 | 0 | 0 | 1 | 0 | 22 | 0
19 | Cl.c1ccc(Cn2cnc3cc(Nc4ncnc5ccccc45)ccc32)cc1 [GW272142] | 0 | 0 | 0 | 0 | 22 | 0 | 0 | 5 | 0 | 0
20 | COc1cc(Nc2nccc(N3CCC(NC(=O)C4COc5ccccc5O4)C3)n2)cc(OC)c1OC (stereo not shown) [GSK1379761] | 0 | 0 | 38 | 19 | 58 | 44 | 0 | 2 | 10 | 0
21 | C[C@@H]1CC[C@H](C(=O)NC2CCCCC2)CN1c1cc(-c2ccc3c(N)n[nH]c3c2)nc(N)n1 [GSK2291363] | 0 | 0 | 0 | 0 | 0 | 25 | 0 | 21 | 20 | 0
22 | Fc1cccc(CSc2nnc(-c3ccc4c(c3)CCO4)o2)c1 | 9 | 10 | 16 | 19 | 0 | 5 | 15 | 26 | 2 | 2
23 | Nc1nc(N)c2nc(-c3ccccc3)[nH]c2n1 [SKF-12778] | 14 | 18 | 5 | 3 | 0 | 3 | 12 | 9 | 26 | 13
24 | Cn1c(=O)c(F)c(Nc2ccc(I)cc2F)c2c(=O)n(OC[C@H](O)CO)cnc21 | 2 | 0 | 20 | 14 | 0 | 0 | 0 | 0 | 0 | 4
25 | O=C(Nc1ccc2c(c1)OCO2)NC1CCN(c2ccnc(NCc3ccc(F)cc3)n2)CC1 [GSK1379859] | 0 | 0 | 1 | 4 | 0 | 79 | 0 | 8 | 0 | 0
26 | Cc1nnc(-c2ccc3ncn(-c4ccc(S(C)=O)cc4)c3c2)o1 (stereo not shown) | 4 | 0 | 0 | 8 | 0 | 0 | 0 | 16 | 0 | 0
27 | COc1cc2ncn(-c3cc(OCc4ccncc4Br)c(C(N)=O)s3)c2cc1OC [GW854278] | 87 | 0 | 7 | 4 | 0 | 2 | 0 | 65 | 20 | 1
28 | CCC(=O)c1c(-c2ccccc2)c2cc(Cl)ccc2c(=O)n1Cc1ccc(C(=O)O)cc1 | 0 | 0 | 0 | 0 | 0 | 4 | 0 | 0 | 0 | 0
29 | Nc1ncnc2c1ncn2-c1cccc(F)c1 [SKF-97560] | 0 | 31 | 0 | 0 | 13 | 0 | 0 | 16 | 3 | 5
30 | COc1ccc(-n2cnc3c(N)ncnc32)cc1 [SKF-97236] | 0 | 17 | 20 | 0 | 0 | 0 | 13 | 9 | 8 | 8
31 | CCc1ccc(-c2ccc3c(c2)-c2nn(C)cc2S(=O)(=O)N3C)cc1 | 2 | 0 | 0 | 0 | 0 | 0 | 0 | 0 | 0 | 0
32 | COc1cc2ncn(-c3cc(OCCCc4ccccc4)c(C(N)=O)s3)c2cc1OC [GSK205189] | 40 | 5 | 0 | 0 | 0 | 4 | 0 | 22 | 0 | 0
33 | Nc1nccc2scc(-c3ccc4c(c3)CCN4C(=O)Cc3ccccc3)c12 [GSK2576924] | 21 | 0 | 69 | 0 | 1 | 23 | 9 | 0 | 12 | 0
34 | COC(=O)c1c(-c2ccccc2)c2cc(C)ccc2c(=O)n1Cc1ccccc1 | 0 | 0 | 0 | 7 | 0 | 0 | 0 | 0 | 0 | 0
